Data as given in PubChem BioAssay (NCATS).
Results filed as inconclusive are left out. The source made the active and inactive calls. Unless noted, calls come from the whole dose curve; as a rule, active = well fitted curve in the direction sought with a large enough effect; inconclusive = small, poorly fitted or top-dose-only effect, or another doubt; inactive = no such curve, though single readings can be large; an effect the other way counts as inactive or inconclusive.

Legend:
[1] = qHTS assay for measurement of the activity of small molecule inhibitors on Zika virus induced Caspase-3 activity in human iPSC derived neural progenitor cells (hNPCs) (AID 1224857); note: nearly all actives have a fitted effect of over 65% in size; note: potency is the fitted concentration of half-maximal effect
In short: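 Pretreat hNPCs with compound 1 h; infect ZIKV 2 FFU/cell; 6 h 37 C, 5% CO2; Caspase-Glo 3/7, 30 min RT; luminescence; normalize to no-virus and virus-only wells.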

[2] = qHTS of pediatric cancer cell lines to identify multiple opportunities for drug repurposing: Primary screen for TC32 cells (AID 1347089); note: nearly all actives have a fitted effect of over 60% in size; note: potency is the fitted concentration of half-maximal effect
In short: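 Luminescent CellTiter-Glo read-out of metabolically active TC32 cells after 48 h compound exposure. Primary: MIPE 11-point, 0.78 nM–46 µM; NPC 8-point, 0.59 nM–46 µM. Confirmatory: 11-point dilutions.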

[3] = qHTS of pediatric cancer cell lines to identify multiple opportunities for drug repurposing: Primary screen for DAOY cells (AID 1347090); note: nearly all actives have a fitted effect of over 55% in size; note: potency is the fitted concentration of half-maximal effect
In short: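 Viability measured as metabolically active cells via CellTiter-Glo luminescence following 48 hours of compound exposure, 11-point dilutions in confirmatory testing. 500-1,000 cells/well plated 5 hours before dosing; controls were DMSO and 2.3 µM bortezomib.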

[4] = molecular target: T1, Tyrosine-protein phosphatase non-receptor type substrate 1 (Homo sapiens) + Leukocyte surface antigen CD47 (Homo sapiens) (UniProt P78324+Q08722); assay: CD47-SIRPalpha protein protein interaction - LANCE assay qHTS validation (AID 1347057; active = well fitted curve in the direction sought with a large enough effect in the signal ratio, with a control signal flat, not every such curve was filed as active; the % refers to the signal ratio; note: series mostly up to about 38 µM)
T1 sequence (P78324 whole entry, looked up): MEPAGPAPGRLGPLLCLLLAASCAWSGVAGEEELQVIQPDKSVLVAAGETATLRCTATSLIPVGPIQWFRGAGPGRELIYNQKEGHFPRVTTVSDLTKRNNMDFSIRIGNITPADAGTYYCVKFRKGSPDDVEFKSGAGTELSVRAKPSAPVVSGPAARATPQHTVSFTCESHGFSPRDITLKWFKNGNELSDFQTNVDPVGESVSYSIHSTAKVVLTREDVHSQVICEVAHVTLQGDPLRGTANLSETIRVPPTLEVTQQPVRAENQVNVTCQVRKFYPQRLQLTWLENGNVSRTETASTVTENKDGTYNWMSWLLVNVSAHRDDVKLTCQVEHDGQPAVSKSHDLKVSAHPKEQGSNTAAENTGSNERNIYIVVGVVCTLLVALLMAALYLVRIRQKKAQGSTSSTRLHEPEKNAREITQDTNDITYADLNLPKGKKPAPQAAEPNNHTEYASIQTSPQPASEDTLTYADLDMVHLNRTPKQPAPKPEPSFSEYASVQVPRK
T1 sequence (Q08722 whole entry, looked up): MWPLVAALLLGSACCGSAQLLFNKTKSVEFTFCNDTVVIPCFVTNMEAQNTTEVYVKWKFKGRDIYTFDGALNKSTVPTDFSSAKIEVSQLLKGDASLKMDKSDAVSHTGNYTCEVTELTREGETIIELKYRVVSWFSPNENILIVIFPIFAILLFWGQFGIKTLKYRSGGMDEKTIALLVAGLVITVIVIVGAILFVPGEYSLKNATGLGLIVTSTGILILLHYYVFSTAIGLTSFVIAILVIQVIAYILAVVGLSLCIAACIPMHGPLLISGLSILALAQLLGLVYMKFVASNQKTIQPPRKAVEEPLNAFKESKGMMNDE
In short: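 First, His-tagged CD47 and Eu-labelled anti-His antibody met the compound for 30 min; next, site-specifically biotinylated SIRPalpha was added for 30 min; finally streptavidin-APC was added before reading the TR-FRET ratio.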

[5] = molecular target: T1, Tyrosine-protein phosphatase non-receptor type substrate 1 (Homo sapiens) + Leukocyte surface antigen CD47 (Homo sapiens); assay: CD47-SIRPalpha protein protein interaction - Alpha assay qHTS validation (AID 1347059);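 note: bead proximity luminescence from CD47 binding SIRPalpha after compound preincubation with SIRPalpha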
In short: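 Biotinylated Avi-tagged SIRPalpha (25 nM) preincubated 30 min with compound, then His-tagged CD47 (12.5 nM) added 30 min; AlphaScreen with Ni-NTA acceptor and streptavidin donor beads. PBS pH 7.4, 0.05% IGEPAL, room temperature; 7-point titrations.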

[6] = qHTS assay for measurement of the activity of small molecule inhibitors on Zika virus induced Caspase-3 activity in human astrocytoma cells (AID 1224859)
In short: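 Human SNB-19 astrocytoma cells in RPMI 1640 with 10% FBS receive compound one hour ahead of Zika virus at 2 FFU/cell. After 6 h infection, caspase-3/7 activity is detected by Caspase-Glo luminescence.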

[7] = qHTS assay to identify small molecule inhibitors of chordoma cells - UCH-1 (AID 1259355); note: nearly all actives have a fitted effect of over 55% in size
In short: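 Cells (800/well) were seeded and left overnight at 37 C, 5% CO2, then treated with drugs at 15 concentrations plus a combination mix of auranofin, camptothecin, doxorubicin, rubitecan and topotecan. Viability after 48hr was read by CellTiter-Glo luminescence.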

[8] = qHTS assay to identify small molecule inhibitors of chordoma cells - UCH-2 (AID 1259356); note: series mostly up to about 46 µM
[9] = P-glycoprotein substrates identified in KB-8-5-11 adenocarcinoma cell line, qHTS therapeutic library screen (AID 1346987); note: nearly all actives have a fitted effect of over 65% in size; note: potency is the fitted concentration of half-maximal effect
In short: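 KB-8-5-11: colchicine-selected sub-line of KB-3-1 over-expressing P-gp; assay medium lacked colchicine. 72 h drug exposure at 37 degree C, CellTiter-Glo.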

[10] = NS1 protein of Zika virus - qHTS assay to identify small molecule inhibitors in human HEK 293 cells (AID 1347053); note: series mostly up to about 46 µM; nearly all actives have a fitted effect of over 55% in size
In short: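 HEK 293 cells, seeded 20 h at 37 C, were pretreated with compound 1 h, then infected with ZIKV MR766 (MOI = 0.5) for 24 h. NS1 was read by TR-FRET with two anti-NS1 antibodies, normalized to uninfected and infected wells.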

[11] = Natriuretic polypeptide receptor (hNpr1) antagonism - Pilot counterscreen GloSensor control cell line (AID 1347045; calls by dose curve; note: series mostly up to about 38 µM)
In short: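 HEK293 cells carrying the GloSensor cGMP sensor (GIP/pGS-40F) were loaded with 2% GloSensor reagent for 2 h, exposed to compounds for 30 min, and then stimulated with 50 uM sodium nitroprusside for 20 min at room temperature.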

[12] = molecular target: Atrial natriuretic peptide receptor 1 (Homo sapiens) (UniProt P16066); assay: Natriuretic polypeptide receptor (hNpr1) antagonism - Pilot screen (AID 1347049; calls by dose curve;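 note: agonist-evoked cGMP luminescence read 20 min after hNppA addition; series mostly up to about 58 µM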)
Atrial natriuretic peptide receptor 1 (Homo sapiens), sequence (P16066 whole entry, looked up): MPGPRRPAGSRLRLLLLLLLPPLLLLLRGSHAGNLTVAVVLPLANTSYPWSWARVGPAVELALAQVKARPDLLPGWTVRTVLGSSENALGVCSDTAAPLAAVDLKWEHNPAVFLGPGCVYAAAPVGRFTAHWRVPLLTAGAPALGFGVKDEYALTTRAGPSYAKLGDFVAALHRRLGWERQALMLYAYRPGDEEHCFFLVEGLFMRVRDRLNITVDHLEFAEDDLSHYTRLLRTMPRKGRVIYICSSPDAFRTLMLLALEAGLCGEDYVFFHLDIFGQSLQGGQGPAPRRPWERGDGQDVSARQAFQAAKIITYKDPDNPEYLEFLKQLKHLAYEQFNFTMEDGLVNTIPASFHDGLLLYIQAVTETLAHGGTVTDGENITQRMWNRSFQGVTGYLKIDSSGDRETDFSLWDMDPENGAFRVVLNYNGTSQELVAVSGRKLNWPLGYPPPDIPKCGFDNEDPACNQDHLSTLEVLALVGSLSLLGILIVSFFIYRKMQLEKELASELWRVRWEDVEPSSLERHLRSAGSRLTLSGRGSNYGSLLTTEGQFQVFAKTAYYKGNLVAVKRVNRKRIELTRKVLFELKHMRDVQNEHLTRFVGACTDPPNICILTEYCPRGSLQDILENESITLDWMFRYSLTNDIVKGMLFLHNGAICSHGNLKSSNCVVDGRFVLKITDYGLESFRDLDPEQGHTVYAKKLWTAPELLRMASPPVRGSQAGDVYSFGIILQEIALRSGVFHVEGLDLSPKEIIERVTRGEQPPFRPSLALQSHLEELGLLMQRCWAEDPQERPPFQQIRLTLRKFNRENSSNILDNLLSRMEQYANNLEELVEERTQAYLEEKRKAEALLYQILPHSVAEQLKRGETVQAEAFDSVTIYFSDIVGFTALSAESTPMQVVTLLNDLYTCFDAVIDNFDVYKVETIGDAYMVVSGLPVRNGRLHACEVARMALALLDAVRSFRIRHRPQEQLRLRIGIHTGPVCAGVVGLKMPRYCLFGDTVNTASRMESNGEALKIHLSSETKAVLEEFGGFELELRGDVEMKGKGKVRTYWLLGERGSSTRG
In short: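 HEK293 cells expressing hNpr1 and GloSensor cGMP luciferase, 1500/well, loaded with 2% GloSensor reagent 2 h, compound 30 min at room temperature; luminescence read before and 20 min after 0.1 nM hNppA stimulation.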

[13] = molecular target: Atrial natriuretic peptide receptor 2 (Homo sapiens) (UniProt P20594); assay: Natriuretic polypeptide receptor (hNpr2) antagonism - Pilot subtype selectivity assay (AID 1347050; calls by dose curve)
Atrial natriuretic peptide receptor 2 (Homo sapiens), sequence (P20594 whole entry, looked up): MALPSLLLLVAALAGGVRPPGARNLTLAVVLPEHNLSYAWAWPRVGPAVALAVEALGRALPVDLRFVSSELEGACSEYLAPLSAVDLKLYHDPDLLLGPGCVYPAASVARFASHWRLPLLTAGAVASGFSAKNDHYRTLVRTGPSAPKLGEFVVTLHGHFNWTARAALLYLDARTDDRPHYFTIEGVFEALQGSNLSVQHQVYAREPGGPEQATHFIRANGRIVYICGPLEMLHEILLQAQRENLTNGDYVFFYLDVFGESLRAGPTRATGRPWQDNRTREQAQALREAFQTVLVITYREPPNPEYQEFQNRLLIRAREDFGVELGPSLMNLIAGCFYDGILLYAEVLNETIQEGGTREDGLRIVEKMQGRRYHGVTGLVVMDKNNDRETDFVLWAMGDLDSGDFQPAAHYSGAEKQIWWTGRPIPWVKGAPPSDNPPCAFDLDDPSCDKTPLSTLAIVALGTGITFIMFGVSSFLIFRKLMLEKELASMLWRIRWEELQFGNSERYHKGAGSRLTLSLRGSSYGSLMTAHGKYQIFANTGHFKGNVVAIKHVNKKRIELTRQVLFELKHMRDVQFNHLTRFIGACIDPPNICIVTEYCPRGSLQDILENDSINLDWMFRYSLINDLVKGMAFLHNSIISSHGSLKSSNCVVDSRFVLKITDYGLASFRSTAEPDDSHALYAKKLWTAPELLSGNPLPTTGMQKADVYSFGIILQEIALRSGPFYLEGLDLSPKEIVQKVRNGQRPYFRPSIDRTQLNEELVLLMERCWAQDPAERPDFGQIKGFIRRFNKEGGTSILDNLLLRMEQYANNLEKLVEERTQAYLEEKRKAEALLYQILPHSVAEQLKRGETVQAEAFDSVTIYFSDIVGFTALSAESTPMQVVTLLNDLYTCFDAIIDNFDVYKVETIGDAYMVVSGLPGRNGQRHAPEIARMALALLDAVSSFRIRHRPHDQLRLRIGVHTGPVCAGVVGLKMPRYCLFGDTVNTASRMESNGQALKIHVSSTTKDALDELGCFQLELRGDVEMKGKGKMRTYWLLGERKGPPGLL
In short: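 HEK293 cells expressing hNpr2 and a GloSensor cGMP luciferase sensor, 1500/well, preloaded 2 h with 2% GloSensor reagent, compound 30 min, then 1 nM hNppC for 20 min. Antagonism from luminescence after versus baseline pre-read; LOPAC in 1:5 titrations.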

[14] = molecular target: T1, Tyrosine-protein phosphatase non-receptor type substrate 1 (Homo sapiens) + Leukocyte surface antigen CD47 (Homo sapiens); assay: CD47-SIRPalpha protein protein interaction - HTRF assay qHTS validation (AID 1347058; active = well fitted curve in the direction sought with a large enough effect in the signal ratio, not every such curve was filed as active; the % refers to the signal ratio;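 note: recombinant soluble extracellular CD47 with His tag and biotinylated SIRPalpha domains; series mostly up to about 38 µM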)
In short: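 TR-FRET read (Ch1/Ch2 ratio) of soluble extracellular CD47 and Avi-biotinylated SIRPalpha domains in PBS pH 7.4 with 0.05% IGEPAL; 7-point compound titration. Sequential 30 min room-temperature steps; non-biotinylated SIRPalpha as control inhibitor.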

[15] = molecular target: Parathyroid hormone/parathyroid hormone-related peptide receptor (Homo sapiens) (UniProt Q03431); assay: qHTS for PTHR1 Agonists: Optimization Screen against the NCGC LOPAC library (AID 1347079);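 note: GloSensor cAMP luminescence in HEK-293 GP2 cells expressing human PTHR1 with IBMX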
Parathyroid hormone/parathyroid hormone-related peptide receptor (Homo sapiens), sequence (Q03431 whole entry, looked up): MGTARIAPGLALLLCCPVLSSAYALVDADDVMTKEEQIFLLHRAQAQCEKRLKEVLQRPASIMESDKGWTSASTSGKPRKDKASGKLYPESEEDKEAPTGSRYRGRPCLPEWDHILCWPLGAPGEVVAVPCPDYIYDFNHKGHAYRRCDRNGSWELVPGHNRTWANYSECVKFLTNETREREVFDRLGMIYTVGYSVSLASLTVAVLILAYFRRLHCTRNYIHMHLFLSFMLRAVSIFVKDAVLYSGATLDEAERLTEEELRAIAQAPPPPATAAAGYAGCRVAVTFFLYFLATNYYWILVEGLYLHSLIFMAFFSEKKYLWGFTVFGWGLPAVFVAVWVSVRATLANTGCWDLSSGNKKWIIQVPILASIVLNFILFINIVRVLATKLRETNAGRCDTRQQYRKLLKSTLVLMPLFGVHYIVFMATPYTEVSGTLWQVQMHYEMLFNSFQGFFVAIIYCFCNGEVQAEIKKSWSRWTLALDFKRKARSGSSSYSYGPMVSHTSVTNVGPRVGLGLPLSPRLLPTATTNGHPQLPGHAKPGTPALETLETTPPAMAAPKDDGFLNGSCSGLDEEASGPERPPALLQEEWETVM
In short: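 Compounds were tested across a qHTS titration. PTHR1-expressing GP2 cells report cAMP rises via GloSensor luminescence after 1 hr compound exposure at 37C with IBMX present.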

Measured: Potency

Nc1nc2ccc([N+](=O)[O-])cc2s1
inactive: [2] | [3]
active: [1] 10 µM

COc1ccc(C(=O)/C(Cc2cc(OC)c(OC)c(OC)c2)=C(\C(=O)O)c2ccc3c(c2)OCO3)cc1
inactive: [1] | [4] | [5]

O=C(O)c1ccccc1Nc1cccc(C(F)(F)F)c1
inactive: [6] | [7] | [8] | [9] | [10] | [2] | [3]

Cc1cn([C@H]2CC(N=[N+]=[N-])[C@@H](CO)O2)c(=O)[nH]c1=O (stereo partly drawn)
inactive: [1] | [10] | [4] | [5]

C[N+](C)(C)CCOP(=O)(O)OP(=O)([O-])OC[C@H]1O[C@@H](n2ccc(N)nc2=O)[C@H](O)[C@@H]1O
inactive: [6] | [7] | [8] | [9] | [11] | [12] | [13] | [4] | [14] | [5] | [15]

CC(C)(NS(=O)(=O)c1ccc(Oc2ccc(F)cc2)cc1)C(=O)NO
inactive: [1] | [4] | [14] | [5]

CCC1C(=O)OCC1Cc1cncn1C (stereo not drawn)
inactive: [6] | [7] | [8] | [9] | [13] | [10] | [4] | [14] | [5] | [15] | [2] | [3]

CCCSc1ccc2nc(NC(=O)OC)[nH]c2c1
active: [9] 0.556 µM | [2] 0.938 µM | [3] 1.33 µM
inactive: [6] | [8] | [10]

CCCCCCOc1ccccc1C(N)=O
active: [9] 18.4 µM
inactive: [6] | [7] | [8] | [2] | [3]

O=C1CN(/N=C/c2ccc([N+](=O)[O-])o2)C(=O)N1
inactive: [6] | [7] | [8] | [10] | [3]

Cc1c(Nc2ncccc2C(=O)O)cccc1C(F)(F)F
inactive: [6] | [7] | [8] | [9] | [10] | [2] | [3]

CO[C@@]1(NC(=O)Cc2cccs2)C(=O)N2C(C(=O)O)=C(COC(N)=O)CS[C@@H]21
inactive: [6] | [9] | [10] | [2] | [3]

CCN1/C(=C/C(C)=O)Sc2ccc(OC)cc21
inactive: [6] | [9] | [12] | [13] | [10] | [4] | [14] | [5] | [15]

CC(C)Cc1ccc([C@H](C)C(=O)O)cc1
inactive: [6] | [9] | [13] | [10] | [4] | [14] | [5] | [15]

Cc1cc(O)c2ccccc2c1O
inactive: [6] | [7] | [8] | [2]

CCOC(=O)c1ccccc1O
inactive: [6] | [7] | [8] | [9] | [10] | [2] | [3]

c1ccc2sc(SN3CCOCC3)nc2c1
inactive: [6] | [7] | [8] | [9] | [10] | [2] | [3]

Cc1nc2ccccc2n1Cc1ccc(Cl)cc1
inactive: [6] | [7] | [8] | [10]
active: [9] 4.11 µM | [3] 5.31 µM

O=C(CS)Nc1ccccc1
inactive: [6] | [9] | [10] | [2]

CN(C)c1ccc(N=NS(=O)(=O)O)cc1
inactive: [6] | [9] | [10] | [2]

O=C(CCN1CCN(CCO)CC1)N1c2ccccc2Sc2ccc(C(F)(F)F)cc21
inactive: [6] | [7] | [8] | [10] | [2] | [3]

N#C/C(=C\c1ccc(O)c(O)c1)C(=O)NCCCc1ccccc1
inactive: [6] | [9] | [11] | [12] | [13] | [15]

COc1ccc(-c2cc(=S)ss2)cc1
inactive: [6] | [7] | [8] | [10] | [2] | [3]

CN(C)CCn1nnnc1SCC1=C(C(=O)O)N2C(=O)[C@@H](NC(=O)Cc3csc(N)n3)[C@H]2SC1
inactive: [6] | [7] | [8] | [9] | [10] | [2] | [3]

[O-][n+]1ccccc1SSc1cccc[n+]1[O-]
active: [9] 7.31 µM | [2] 0.325 µM | [3] 0.0731 µM
inactive: [6] | [8]

CC(=O)c1ccc(OCC(=O)N2CCCCC2)cc1
inactive: [6] | [9] | [10] | [2] | [3]

CC(=O)SCC(CC(=O)c1ccc(C)cc1)C(=O)O (stereo not drawn)
inactive: [6] | [9] | [10] | [2] | [3]

COc1cc2c3cc1Oc1cc(ccc1O)C[C@@H]1c4c(cc(OC)c(O)c4Oc4ccc(cc4)C[C@@H]3N(C)CC2)CC[N+]1(C)C
inactive: [6] | [7] | [8] | [9] | [10] | [2] | [3]

Nc1cc(-c2ccncc2)c[nH]c1=O
inactive: [6] | [7] | [8] | [10] | [2] | [3]

O=C(/C=C/c1ccccc1)NCCO
inactive: [6] | [7] | [8] | [9] | [10] | [2] | [3]

C#C[C@]1(O)CC[C@H]2[C@@H]3CCc4cc(O)ccc4[C@H]3CC[C@@]21C
inactive: [6] | [8] | [10]
active: [9] 6.51 µM | [3] 13.3 µM

COc1cc(NC(C)CCCN)c2ncccc2c1 (stereo not drawn)
active: [2] 16.7 µM
inactive: [6] | [7] | [8] | [9] | [3]
